The panel holds about 83,000 compounds, 20% with a hit somewhere; the sample as a whole holds those more often.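 Step 1: grow cells in 96-well plates. Step 2: add test compound at a single concentration. Step 3: incubate 48 h. Step 4: record percent growth.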 Unmarked numbers belong to inactive results. Active and inactive are the calls of the source. Rule for the calls: active = growth percent below 10; inactive = the rest.

Among the test systems are HCT-15 colon; HT29 colon; SNB-75 CNS; SNB-19 CNS; U251 CNS; PC-3 prostate; SK-MEL-5 melanoma; UACC-62 melanoma; SK-MEL-28 melanoma; SK-MEL-2 melanoma; EKVX NSCLC; SN12C renal; UO-31 renal; TK-10 renal; ACHN renal; CAKI-1 renal; MOLT-4 leukemia; A498 renal; LOX IMVI melanoma; CCRF-CEM leukemia.
Assay in all cases: NCI-60 one-dose screen, 48 h (100 = growth as untreated, 0 = no growth, -100 = all killed)
What all share (conditions): 10 µM unless noted

With `CC1=C(C)C(=O)C(Nc2cccc(C(=O)OC(C)(C)C)c2)=C(Br)C1=O`, the growth in the experiment with HCT-15 colon is 73.2%; in the experiment with HT29 colon it was 118%; with SNB-75 CNS it was 59.7%; in the experiment with SNB-19 CNS, 84.6%; with U251 CNS it was 90.7%; in the experiment with PC-3 prostate, 71.7%. The growth is 96% in the experiment on SK-MEL-5 melanoma; 79.2% in the experiment on UACC-62 melanoma; 101% in the experiment on SK-MEL-28 melanoma; 106% in the experiment with SK-MEL-2 melanoma; 103% in the experiment with EKVX NSCLC; 85.7% in the experiment with SN12C renal. Moreover, the growth in the experiment on UO-31 renal is 71.6%; in the experiment on TK-10 renal it was 122%; in the experiment on ACHN renal, 87.5%; with CAKI-1 renal, 96.4%; in the experiment on MOLT-4 leukemia, 12.5%.

For the compound `C[C@]12CC[C@@H]3c4cc(OC(F)F)c(OS(N)(=O)=O)cc4CC[C@H]3[C@@H]1CC[C@@H]2OS(N)(=O)=O`, the growth in the experiment on HCT-15 colon is 20.1%; in the experiment with HT29 colon it was 106%; in the experiment with SNB-75 CNS, -3.22% (active); with SNB-19 CNS, 53.6%; in the experiment on U251 CNS it was 33.1%; in the experiment on PC-3 prostate it was 52.2%. Moreover, the growth was 27% in the experiment on SK-MEL-5 melanoma; 54.1% in the experiment on UACC-62 melanoma; 50% in the experiment with SK-MEL-28 melanoma; 36.1% with SK-MEL-2 melanoma; 19% in the experiment with EKVX NSCLC; 42% with SN12C renal. Also, the growth in the experiment with UO-31 renal was 42.9%; in the experiment on TK-10 renal, 100%; in the experiment on ACHN renal, 40.6%; with CAKI-1 renal, 39.1%; in the experiment with A498 renal, 94.8%; in the experiment with MOLT-4 leukemia it was 20.6%.

On to `CC1=C([Se]CC(OC(=O)[C@@H](CSSC(C)(C)C)NC(=O)OC(C)(C)C)C(=O)NC(C)(C)C)C(=O)c2ccccc2C1=O` (stereo partly drawn), for which the growth with HCT-15 colon is -28.6% (active); in the experiment with HT29 colon, -6.98% (active); in the experiment with SNB-75 CNS it was -95.8% (active); in the experiment on SNB-19 CNS, -90.8% (active); in the experiment with U251 CNS, -86.5% (active); in the experiment with PC-3 prostate, -71.6% (active). Further, the growth in the experiment on SK-MEL-5 melanoma is -97.6% (active); in the experiment with LOX IMVI melanoma it was -61.9% (active); with SK-MEL-28 melanoma, -96.3% (active); with SK-MEL-2 melanoma, 7.82% (active); in the experiment with EKVX NSCLC it was -74.2% (active); with SN12C renal it was -73.3% (active). In addition, the growth in the experiment with UO-31 renal is 15.4%; with TK-10 renal, -96% (active); in the experiment on ACHN renal it was -83% (active); with CAKI-1 renal, -52.1% (active); in the experiment on A498 renal, -28.9% (active); in the experiment with CCRF-CEM leukemia, -21.6% (active). Moreover, the growth in the experiment with MOLT-4 leukemia was 15.8%.

`C=C1C(=O)O[C@H]2[C@H]1CC/C(COC(=O)CSCC(=O)OC/C1=C/CC[C@@]3(C)O[C@H]3[C@H]3OC(=O)C(=C)[C@@H]3CC1)=C\CC[C@@]1(C)O[C@@H]21`: the growth is 5.12% (active) in the experiment with HCT-15 colon; -26% (active) in the experiment with HT29 colon; 81.8% in the experiment with SNB-75 CNS; 69.1% in the experiment with SNB-19 CNS; 34.3% with U251 CNS; 46.9% in the experiment with PC-3 prostate. The growth in the experiment on SK-MEL-5 melanoma was 63.2%; in the experiment with LOX IMVI melanoma, -25.2% (active); in the experiment on SK-MEL-28 melanoma it was -3.76% (active); in the experiment with SK-MEL-2 melanoma it was 68%; in the experiment on EKVX NSCLC, 57.7%; with SN12C renal, 22.1%. Further, the growth in the experiment with UO-31 renal was 3.4% (active); with TK-10 renal it was 9.84% (active); in the experiment with ACHN renal, 2.35% (active); with CAKI-1 renal, 76.4%; in the experiment on A498 renal it was 81.1%; with CCRF-CEM leukemia, -7.55% (active). For the same compound, in the experiment on MOLT-4 leukemia, the growth was -3.7% (active).

As for `N#CC1=C(N)Oc2c(sc3c(Br)cccc23)C1c1ccc([N+](=O)[O-])cc1` (stereo not drawn), the growth in the experiment with HCT-15 colon is 7.43% (active); with HT29 colon it was 2.5% (active); with SNB-75 CNS, 25.8%; in the experiment on SNB-19 CNS, 30.8%; in the experiment on U251 CNS, 14.6%; with PC-3 prostate, 13.6%. Moreover, the growth with SK-MEL-5 melanoma is 0.865% (active); with LOX IMVI melanoma, -11.3% (active); in the experiment with SK-MEL-28 melanoma it was 61.4%; with SK-MEL-2 melanoma, 39.6%; in the experiment on EKVX NSCLC, 58.9%; with SN12C renal it was 13.5%. Moreover, the growth is 34.6% with UO-31 renal; 71.9% in the experiment with TK-10 renal; 26.8% with ACHN renal; -11.8% (active) in the experiment with A498 renal; 10% with CCRF-CEM leukemia; 5.93% (active) in the experiment on MOLT-4 leukemia.

Take `Cc1ccc(-c2nc(N3CCN(CC(=O)Nc4ccc(Cl)c(C(F)(F)F)c4)CC3)c3ccccc3n2)cc1`: the growth in the experiment with HCT-15 colon is 79.1%; with HT29 colon, 89.8%; in the experiment with SNB-75 CNS it was 81.2%; in the experiment with SNB-19 CNS it was 98.8%; in the experiment on U251 CNS, 93.2%; in the experiment with PC-3 prostate it was 79.1%. Moreover, the growth is 103% with SK-MEL-5 melanoma; 83% in the experiment with UACC-62 melanoma; 105% in the experiment with SK-MEL-28 melanoma; 87.3% in the experiment on EKVX NSCLC; 94.6% in the experiment on SN12C renal; 65.6% with UO-31 renal. Moreover, the growth in the experiment on TK-10 renal is 101%; in the experiment on ACHN renal it was 95%; in the experiment with CAKI-1 renal it was 80.2%; with A498 renal, 74.6%; with CCRF-CEM leukemia it was 89.5%; in the experiment on MOLT-4 leukemia, 62.6%.

`C[C@H]1[C@H]2[C@H]3CC[C@@H]4[C@@]5(C)CC[C@H](O)C(C)(C)[C@@H]5CC[C@@]4(C)[C@]3(C)CC[C@]23CO[C@]1(C)[C@@H](C(=O)/C=C\c1cccnc1)C3`: the growth with HCT-15 colon was 38.5%; in the experiment with HT29 colon, 99.5%; in the experiment on SNB-75 CNS it was 72.8%; in the experiment on SNB-19 CNS it was 71.6%; in the experiment on U251 CNS, 58.6%; with PC-3 prostate, 21.3%. The growth was 37% with SK-MEL-5 melanoma; 51.5% in the experiment on LOX IMVI melanoma; 66.2% with SK-MEL-28 melanoma; 87.3% with SK-MEL-2 melanoma; 101% in the experiment on EKVX NSCLC; 62.7% in the experiment with SN12C renal. In addition, the growth is 58.7% in the experiment on UO-31 renal; 31.9% in the experiment on TK-10 renal; 41.6% with ACHN renal; 55.6% with CAKI-1 renal; 72.9% with A498 renal; 30.8% in the experiment with CCRF-CEM leukemia. The growth in the experiment on MOLT-4 leukemia is 25.2%.

For the origin of these results see PubChem BioAssay (NCI).
